Test results taken from PubChem BioAssay (EPA / NIEHS).
Results filed as inconclusive are left out. Activity calls are given as the source filed them. The calls were made as follows: active = hit-call score of the fitted dose curve at least 0.9, where 1 is the maximum; inconclusive = response in the unintended direction; inactive = score below 0.9.

What follows are compounds tested against human Vitamin D Receptor (VDR), VDR (gene 7421) (UniProt P11473) (assay: ATG_VDR_TRANS: Attagene TRANS-FACTORIAL HepG2 Assay for human Vitamin D Receptor (VDR) (AID 2283022)).
Sequence of human Vitamin D Receptor (VDR), VDR (gene 7421) (P11473 whole entry, looked up, the tested form may be a part): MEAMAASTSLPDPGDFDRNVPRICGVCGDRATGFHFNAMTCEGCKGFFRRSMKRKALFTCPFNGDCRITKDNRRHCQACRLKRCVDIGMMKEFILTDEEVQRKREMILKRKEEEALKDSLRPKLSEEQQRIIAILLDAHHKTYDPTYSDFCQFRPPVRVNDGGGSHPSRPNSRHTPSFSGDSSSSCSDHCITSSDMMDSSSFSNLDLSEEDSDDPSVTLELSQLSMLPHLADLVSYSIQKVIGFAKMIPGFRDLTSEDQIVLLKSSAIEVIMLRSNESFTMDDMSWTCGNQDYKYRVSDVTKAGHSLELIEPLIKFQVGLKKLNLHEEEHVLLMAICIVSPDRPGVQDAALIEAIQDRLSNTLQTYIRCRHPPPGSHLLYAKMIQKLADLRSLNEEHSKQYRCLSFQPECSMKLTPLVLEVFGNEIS
Procedure, shortened: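 HepG2 cells were transiently transfected with GAL4-UAS reporter units and a chimeric VDR-Gal4 construct, then dosed for 24 hours. Reporter mRNA was quantified by RT-PCR, fluorescent labeling, HpaI digestion and capillary electrophoresis; gain of signal analysed vs DMSO.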

Row | SMILES | outcome
1 | CC1(C)[C@@H]2CC[C@@]1(C)C(=O)C2 | inactive
2 | O=C(O[C@@H]1Cc2c(O)cc(O)cc2O[C@@H]1c1cc(O)c(O)c(O)c1)c1cc(O)c(O)c(O)c1 | inactive
3 | CC1CC(=O)CC(C)(C)C1 (stereo not drawn) | inactive
4 | CC(=O)CCC1=C(C)CCCC1(C)C | inactive
5 | Nc1ccc(O)c([N+](=O)[O-])c1 | inactive
6 | CC1CCC(=O)C1=O (stereo not drawn) | inactive
7 | CC1=NN(c2ccc(S(=O)(=O)O)cc2)C(=O)C1N=Nc1ccccc1 (stereo not drawn) | inactive
8 | CCCCc1ccc(Cl)cc1 | inactive
9 | O=C(O)/C=C/c1ccccc1 | inactive
10 | C[Si](C)(C)N[Si](C)(C)C | inactive
11 | O=C(O)CC(C(=O)O)S(=O)(=O)O (stereo not drawn) | inactive
12 | Cc1cc(C)c(C=O)c(C)c1 | inactive
13 | COC(Cc1ccccc1)OC | inactive
14 | [Cl][Sc]([Cl])[Cl] | inactive
15 | CCN(CC)c1cccc(C)c1 | inactive
16 | CC(C)(C)C1CCC(=O)CC1 | inactive
17 | COC(C=C(C)CCC=C(C)C)OC | inactive
18 | CC(C)CCOCc1ccccc1 | inactive
19 | O=c1c(O)c(-c2ccc(O)cc2O)oc2cc(O)cc(O)c12 | inactive
20 | CC1(C)C(=O)N(CO)C(=O)N1CO | inactive
21 | CCCCOC(=O)CCC(C)=O | inactive
22 | CC(C)c1cc(C(C)C)cc(C(C)C)c1 | inactive
23 | COCC(=O)O | inactive
24 | CCCCC(CC)COC(=O)/C=C/c1ccc(OC)cc1 (stereo not drawn) | inactive
25 | CC(=O)c1ccc(S(=O)(=O)NC(=O)NC2CCCCC2)cc1 | inactive
26 | CCCCOCCOCCOC(C)=O | inactive
27 | Cc1c[nH]c(=O)[nH]c1=O | inactive
28 | CCCCOC(=O)C(C)CC (stereo not drawn) | inactive
